Measurements from PubChem BioAssay (EPA / NIEHS).
Records with an inconclusive call do not appear. Calls of active or inactive are those of the source. How the source made its calls: active means hit-call score of the fitted dose curve at least 0.9, where 1 is the maximum; inconclusive means response in the unintended direction; inactive means score below 0.9.

What was measured:
[1] = target: T1, Estrogen receptor (Homo sapiens) + Estrogen receptor beta (Homo sapiens) (UniProt P03372+Q92731); experiment: OT_ER_ERaERb_0480: Odyssey Thera (OT) 8-hour HEK293T Protein-Complementation Assay for Estrogen Receptor-alpha/-beta Heterodimer (AID 2283352)
In short: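 Fluorescence increase from reconstituted reporter fragments, quantified by laser scanning cytometer, reflects ER-alpha/ER-beta heterodimer formation in human HEK293T cells. Exposure 8 h; positive-direction fitting against DMSO vehicle.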

[2] = target: T1, Estrogen receptor (Homo sapiens) + Estrogen receptor beta (Homo sapiens); experiment: OT_ER_ERaERb_1440: Odyssey Thera (OT) 24-hour HEK293T Protein-Complementation Assay for Estrogen Receptor-alpha/-beta Homodimer (AID 2283356);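 further: heteromer of ER alpha and ER beta binding domains; hits raise reporter fluorescence and both agonists and antagonists give an increase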
In short: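 Fragment complementation between ER alpha (310-547) and ER beta (263-489) ligand-binding domains in HEK293T cells; signal read 24 h post-dosing by laser scanning cytometer. Gain of fluorescence relative to DMSO fitted.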

[3] = target: Estrogen receptor beta (Homo sapiens) (UniProt Q92731); experiment: OT_ER_ERbERb_0480: Odyssey Thera (OT) 8-hour HEK293T Protein-Complementation Assay for Estrogen Receptor-beta/-beta Homodimer (AID 2283357);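 further: active means signal gain over DMSO baseline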
In short: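 Fluorescence intensity, nuclear for agonists and nuclear plus cytoplasmic for antagonists, was quantified by laser scanning cytometry versus vehicle after 8 h treatment. The cells were HEK293T stably carrying ER beta LBD fragment-complementation partners.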

[4] = target: human Peroxisome Proliferator-activated Receptor alpha (PPARa), PPARA (gene 5465) (UniProt Q07869); experiment: NVS_NR_hPPARa: NovaScreen (NVS) Nuclear Receptor Binding Assay for human Peroxisome Proliferator-activated Receptor alpha (PPARa) (AID 2283359);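 further: activity means loss of TR-FRET signal versus DMSO baseline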
In short: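 Cell-free TR-FRET binding assay with extracted PPARα protein, read 1 h after dosing. Primary screen in duplicate at 25 uM, with actives retested in concentration series. Loss of signal versus DMSO.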

[5] = target: Androgen Receptor/SRC-1 Co-activator, AR (gene 367) (UniProt P10275); experiment: OT_AR_ARSRC1_0480: Odyssey Thera (OT) 8-hour HEK293T Protein-Complementation Assay for Androgen Receptor/SRC-1 Co-activator (AID 2283354);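 further: hits raise the complementation signal above DMSO so AC50 marks enhancers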
In short: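 HEK293T cells stably expressing AR and SRC-1 fused to Venus YFP fragments, imaged 8 h after dosing. Complementation fluorescence scored as nuclear/cytoplasmic ratio at 488 nm in at least 400 cells per image; gain fitted versus DMSO.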

PGR (gene 5241) = PGR (gene 5241) (UniProt P06401); experiment: NVS_NR_hPR: NovaScreen (NVS) Nuclear Receptor Binding Assay for human Progestron Receptor (PR) (AID 2283360);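 further: active means loss of bound radioligand signal versus DMSO baseline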
In short: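 Competitive displacement of a labelled radioligand from T47D-derived receptor protein is measured in a cell-free format. Initial testing uses 25 uM in duplicate, with positive and negative controls on every plate.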

[6] = target: rat Mineralocorticoid Receptor (MR), Nr3c2 (gene 25672) (UniProt P22199); experiment: NVS_NR_rMR: NovaScreen (NVS) Nuclear Receptor Binding Assay for rat Mineralocorticoid Receptor (MR) (AID 2283355)
Description: NVS_NR_rMR is a biochemical, single-readout assay that uses extracted gene-proteins from Adrenalectomized rat brain supernatant in a tissue-based cell-free assay. Measurements were taken 24 hours after chemical dosing in a 96-well plate.NVS_NR_rMR is one of one assay component(s) measured or calculated from the NVS_NR_rMR assay. It is designed to make measurements of radioligand binding, a form of binding reporter, as detected with scintillation counting signals by Lysate-based radiodetection technology.Data from the assay component NVS_NR_rMR was analyzed into 1 assay endpoint. This assay endpoint, NVS_NR_rMR, was analyzed in the positive analysis fitting direction relative to DMSO as the negative control and baseline of activity. […] Furthermore, this assay endpoint can be referred to as a primary readout, because the performed assay has only produced 1 assay endpoint. […]
Binding assays used specific radioligands (tritiated, iodinated) with non-radioactive competitive displacement ligands in agonist or antagonist protocols (as indicated) and various reference compounds and inhibitors to titrate specific binding to receptors and transporters. Most enzyme assays (CYPs, kinases, phosphatases, proteases, HDACs) used recombinant protein and specific substrates (fluorescence mostly, some colorimetric and radioactive) and inhibitors, followed by a biochemical separation of substrate and product. […]

[7] = target: Retinoic acid receptor alpha (Homo sapiens) (UniProt P10276); experiment: NVS_NR_hRAR_Antagonist: NovaScreen (NVS) Nuclear Receptor Binding Assay for human Retinoic Acid Alpha Receptor Antagonism (RAR) (AID 2283358)
In short: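 Cell-free TR-FRET binding assay with extracted human RARalpha in antagonist mode, read 2 h after dosing. Loss of signal was fitted relative to DMSO; the primary screen used 25 uM in duplicate, with concentration series on follow-up.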

T1 sequence (P03372 whole entry, looked up, the tested form may be a part): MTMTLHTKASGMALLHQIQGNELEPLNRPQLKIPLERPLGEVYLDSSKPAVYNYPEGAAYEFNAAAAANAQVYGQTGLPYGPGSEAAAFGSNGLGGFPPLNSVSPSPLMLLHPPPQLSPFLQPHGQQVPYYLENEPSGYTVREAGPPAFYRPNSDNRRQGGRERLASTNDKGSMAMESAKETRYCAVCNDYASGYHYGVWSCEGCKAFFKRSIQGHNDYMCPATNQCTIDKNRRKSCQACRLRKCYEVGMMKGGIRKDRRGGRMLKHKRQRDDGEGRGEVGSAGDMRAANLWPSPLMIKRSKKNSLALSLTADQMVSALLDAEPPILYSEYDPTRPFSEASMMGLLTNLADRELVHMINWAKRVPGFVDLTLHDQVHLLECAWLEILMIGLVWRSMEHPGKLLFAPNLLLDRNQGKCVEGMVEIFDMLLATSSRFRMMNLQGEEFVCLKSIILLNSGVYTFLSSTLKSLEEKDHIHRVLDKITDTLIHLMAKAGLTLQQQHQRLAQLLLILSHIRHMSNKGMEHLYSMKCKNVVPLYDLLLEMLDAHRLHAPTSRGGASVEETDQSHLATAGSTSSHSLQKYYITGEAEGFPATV
T1 sequence (Q92731 whole entry, looked up, the tested form may be a part): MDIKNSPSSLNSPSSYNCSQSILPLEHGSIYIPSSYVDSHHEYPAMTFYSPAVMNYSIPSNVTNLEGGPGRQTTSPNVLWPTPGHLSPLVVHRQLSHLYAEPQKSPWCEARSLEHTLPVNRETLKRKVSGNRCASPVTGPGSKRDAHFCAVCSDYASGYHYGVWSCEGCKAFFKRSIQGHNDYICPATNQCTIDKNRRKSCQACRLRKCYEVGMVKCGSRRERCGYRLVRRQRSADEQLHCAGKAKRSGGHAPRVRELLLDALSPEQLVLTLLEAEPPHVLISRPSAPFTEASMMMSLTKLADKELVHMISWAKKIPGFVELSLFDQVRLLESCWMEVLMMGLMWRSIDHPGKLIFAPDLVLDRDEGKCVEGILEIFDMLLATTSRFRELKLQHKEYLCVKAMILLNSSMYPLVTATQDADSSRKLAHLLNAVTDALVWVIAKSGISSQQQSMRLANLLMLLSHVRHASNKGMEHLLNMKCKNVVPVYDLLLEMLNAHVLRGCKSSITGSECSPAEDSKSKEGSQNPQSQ
Sequence of human Peroxisome Proliferator-activated Receptor alpha (PPARa), PPARA (gene 5465) (Q07869 whole entry, looked up): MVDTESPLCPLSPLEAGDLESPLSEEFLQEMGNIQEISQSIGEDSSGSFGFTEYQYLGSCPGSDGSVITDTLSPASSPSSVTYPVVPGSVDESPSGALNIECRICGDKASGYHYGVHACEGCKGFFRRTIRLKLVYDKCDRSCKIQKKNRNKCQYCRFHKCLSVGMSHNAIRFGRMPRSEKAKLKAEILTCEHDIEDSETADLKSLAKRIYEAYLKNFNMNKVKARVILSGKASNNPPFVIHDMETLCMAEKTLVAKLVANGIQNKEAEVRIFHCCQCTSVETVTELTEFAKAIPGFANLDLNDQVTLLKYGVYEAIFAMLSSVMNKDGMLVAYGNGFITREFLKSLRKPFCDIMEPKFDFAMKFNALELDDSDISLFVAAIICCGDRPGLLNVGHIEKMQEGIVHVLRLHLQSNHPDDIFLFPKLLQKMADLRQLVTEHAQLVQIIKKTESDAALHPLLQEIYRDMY
Sequence of PGR (gene 5241) (P06401 whole entry, looked up): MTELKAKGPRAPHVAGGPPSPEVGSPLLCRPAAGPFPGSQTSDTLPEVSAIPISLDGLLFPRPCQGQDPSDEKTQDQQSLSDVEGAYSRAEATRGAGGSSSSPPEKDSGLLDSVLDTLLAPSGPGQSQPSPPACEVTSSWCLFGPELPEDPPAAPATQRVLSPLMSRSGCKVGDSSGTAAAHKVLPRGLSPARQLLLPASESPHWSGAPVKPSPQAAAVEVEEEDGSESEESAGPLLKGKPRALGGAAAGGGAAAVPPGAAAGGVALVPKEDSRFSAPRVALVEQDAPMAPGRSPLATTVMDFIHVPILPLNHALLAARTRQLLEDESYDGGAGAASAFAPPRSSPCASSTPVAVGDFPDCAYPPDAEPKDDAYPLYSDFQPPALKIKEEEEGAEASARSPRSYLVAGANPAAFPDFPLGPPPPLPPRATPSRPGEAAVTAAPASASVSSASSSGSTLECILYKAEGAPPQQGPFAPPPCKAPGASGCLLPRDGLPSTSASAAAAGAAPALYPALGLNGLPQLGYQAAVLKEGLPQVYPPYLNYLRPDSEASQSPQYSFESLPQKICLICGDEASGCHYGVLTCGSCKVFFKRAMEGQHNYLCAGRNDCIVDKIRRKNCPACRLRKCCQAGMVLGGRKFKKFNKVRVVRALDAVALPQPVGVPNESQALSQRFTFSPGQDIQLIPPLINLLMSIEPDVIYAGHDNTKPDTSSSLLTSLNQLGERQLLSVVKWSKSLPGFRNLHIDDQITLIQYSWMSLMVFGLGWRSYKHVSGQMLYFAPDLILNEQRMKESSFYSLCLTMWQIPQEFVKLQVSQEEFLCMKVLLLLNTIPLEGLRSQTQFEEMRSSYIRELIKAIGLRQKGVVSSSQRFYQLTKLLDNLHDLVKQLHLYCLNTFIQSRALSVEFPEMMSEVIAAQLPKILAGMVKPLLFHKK
Sequence of Androgen Receptor/SRC-1 Co-activator, AR (gene 367) (P10275 whole entry, looked up, the tested form may be a part): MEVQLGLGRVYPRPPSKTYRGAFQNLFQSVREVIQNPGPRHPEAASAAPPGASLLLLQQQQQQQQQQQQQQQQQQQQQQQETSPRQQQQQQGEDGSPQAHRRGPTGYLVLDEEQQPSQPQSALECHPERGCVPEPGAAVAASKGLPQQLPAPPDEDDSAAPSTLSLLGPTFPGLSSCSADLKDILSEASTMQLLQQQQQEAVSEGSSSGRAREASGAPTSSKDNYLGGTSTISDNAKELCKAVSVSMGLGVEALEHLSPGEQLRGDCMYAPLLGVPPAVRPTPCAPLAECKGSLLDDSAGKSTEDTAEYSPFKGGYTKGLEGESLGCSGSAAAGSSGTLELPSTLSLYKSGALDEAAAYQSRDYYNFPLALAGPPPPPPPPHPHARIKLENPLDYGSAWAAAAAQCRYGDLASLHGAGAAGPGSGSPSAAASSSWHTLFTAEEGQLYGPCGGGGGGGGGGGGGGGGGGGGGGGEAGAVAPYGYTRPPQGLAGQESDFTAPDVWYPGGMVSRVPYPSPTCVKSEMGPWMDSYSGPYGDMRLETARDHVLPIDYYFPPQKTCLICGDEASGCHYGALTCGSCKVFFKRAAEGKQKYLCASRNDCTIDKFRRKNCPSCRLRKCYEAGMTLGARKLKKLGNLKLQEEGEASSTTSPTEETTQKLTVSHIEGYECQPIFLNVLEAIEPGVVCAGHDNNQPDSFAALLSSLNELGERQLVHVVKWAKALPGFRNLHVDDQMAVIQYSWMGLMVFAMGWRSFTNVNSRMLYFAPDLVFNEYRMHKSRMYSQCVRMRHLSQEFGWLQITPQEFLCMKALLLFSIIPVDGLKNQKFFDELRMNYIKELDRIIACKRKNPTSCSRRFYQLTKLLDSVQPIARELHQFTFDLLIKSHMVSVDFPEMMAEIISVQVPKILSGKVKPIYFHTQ
Sequence of Estrogen receptor beta (Homo sapiens) (Q92731 whole entry, looked up, the tested form may be a part): as the sequence (Q92731 whole entry, looked up, the tested form may be a part) above
Sequence of Retinoic acid receptor alpha (Homo sapiens) (P10276 whole entry, looked up): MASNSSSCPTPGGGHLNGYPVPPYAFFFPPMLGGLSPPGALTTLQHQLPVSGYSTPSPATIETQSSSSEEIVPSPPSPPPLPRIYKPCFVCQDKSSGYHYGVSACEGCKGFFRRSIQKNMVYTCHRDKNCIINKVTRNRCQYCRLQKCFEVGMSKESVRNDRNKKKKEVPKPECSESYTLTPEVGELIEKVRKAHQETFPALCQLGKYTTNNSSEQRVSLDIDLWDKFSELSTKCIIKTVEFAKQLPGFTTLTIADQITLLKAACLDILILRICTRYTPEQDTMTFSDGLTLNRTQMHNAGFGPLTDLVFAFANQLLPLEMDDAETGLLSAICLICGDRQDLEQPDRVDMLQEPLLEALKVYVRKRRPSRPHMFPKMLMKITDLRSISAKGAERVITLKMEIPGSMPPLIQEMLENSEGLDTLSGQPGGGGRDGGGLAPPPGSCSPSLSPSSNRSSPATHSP
Sequence of rat Mineralocorticoid Receptor (MR), Nr3c2 (gene 25672) (P22199 whole entry, looked up): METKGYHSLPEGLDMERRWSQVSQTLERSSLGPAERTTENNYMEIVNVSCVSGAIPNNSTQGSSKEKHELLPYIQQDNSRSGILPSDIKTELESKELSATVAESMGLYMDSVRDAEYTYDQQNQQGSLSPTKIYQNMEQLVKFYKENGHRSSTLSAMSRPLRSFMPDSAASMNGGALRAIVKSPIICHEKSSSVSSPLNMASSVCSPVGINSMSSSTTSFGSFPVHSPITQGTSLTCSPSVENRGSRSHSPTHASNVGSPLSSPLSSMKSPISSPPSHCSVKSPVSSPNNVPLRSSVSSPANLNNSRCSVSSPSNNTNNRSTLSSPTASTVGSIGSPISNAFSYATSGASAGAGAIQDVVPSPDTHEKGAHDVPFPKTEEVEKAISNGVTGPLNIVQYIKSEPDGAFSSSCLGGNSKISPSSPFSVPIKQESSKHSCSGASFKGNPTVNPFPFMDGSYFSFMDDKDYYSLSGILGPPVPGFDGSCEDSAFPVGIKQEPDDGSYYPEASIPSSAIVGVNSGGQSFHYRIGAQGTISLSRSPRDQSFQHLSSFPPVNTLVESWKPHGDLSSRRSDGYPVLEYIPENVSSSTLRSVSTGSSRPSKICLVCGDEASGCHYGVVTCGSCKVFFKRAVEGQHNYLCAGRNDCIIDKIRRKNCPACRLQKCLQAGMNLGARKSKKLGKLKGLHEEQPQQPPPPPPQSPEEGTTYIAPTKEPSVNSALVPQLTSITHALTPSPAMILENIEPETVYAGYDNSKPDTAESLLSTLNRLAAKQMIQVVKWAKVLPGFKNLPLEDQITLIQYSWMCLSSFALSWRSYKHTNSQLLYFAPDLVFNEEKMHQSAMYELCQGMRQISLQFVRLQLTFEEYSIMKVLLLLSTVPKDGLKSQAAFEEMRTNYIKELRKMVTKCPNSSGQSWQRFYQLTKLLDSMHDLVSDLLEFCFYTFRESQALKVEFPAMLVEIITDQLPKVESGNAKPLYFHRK

NC(=Nc1ccccc1)Nc1ccccc1
outcome [1]: inactive | outcome [2]: inactive | outcome [3]: inactive | outcome [4]: inactive

CCCCc1nc2cccnc2n1Cc1ccc(-c2ccccc2-c2nnn[nH]2)cc1
outcome [2]: inactive | outcome [3]: inactive

CCOCCOCCO
outcome [5]: inactive

Cc1ccc(-c2cc(C(F)(F)F)nn2-c2ccc(S(N)(=O)=O)cc2)cc1
AC50 [5]: 72.6 µM (active)

CCCCCCCCCC[N+](C)(C)[O-]
outcome [1]: inactive | outcome [5]: inactive | outcome [2]: inactive | outcome [3]: inactive

CC1(C)C(=O)NC(=O)N1CO
outcome [1]: inactive | outcome [2]: inactive

O=C(Oc1ccccc1)c1cccc(C(=O)Oc2ccccc2)c1
outcome [5]: inactive | outcome [3]: inactive | outcome [4]: inactive

CSc1ccc(Oc2ccc(S(N)(=O)=O)cc2CN(C)C)cc1C
outcome [1]: inactive | AC50 [5]: 77 µM (active) | outcome [2]: inactive | outcome [4]: inactive | outcome (PGR (gene 5241)): inactive

O=[Si]=O
outcome [1]: inactive | outcome [2]: inactive | outcome [3]: inactive

CCc1nc(N)nc(N)c1-c1ccc(Cl)cc1
outcome [1]: inactive | outcome [2]: inactive | outcome [3]: inactive | outcome (PGR (gene 5241)): inactive

O=C(O)CC(O)(CC(=O)O)C(=O)O
outcome [1]: inactive | outcome [6]: inactive | outcome [2]: inactive | outcome [3]: inactive | outcome [7]: inactive

O=Cc1ccccc1C=O
AC50 [5]: 66.1 µM (active) | outcome [2]: inactive | outcome [3]: inactive | outcome (PGR (gene 5241)): inactive

CCC(C)N(C)C(=O)c1cc2ccccc2c(-c2ccccc2Cl)n1 (centres undefined)
outcome [1]: inactive | outcome [5]: inactive | outcome [2]: inactive | outcome [3]: inactive | outcome [4]: inactive

Cc1c(C)c2c(c(C)c1O)CCC(C)(COc1ccc(CC3SC(=O)NC3=O)cc1)O2 (centres undefined)
outcome [5]: inactive | outcome [2]: inactive | outcome [3]: inactive

CS(=O)(=O)c1ccc([C@@H](C[C@H]2CCC(=O)C2)C(=O)Nc2cnccn2)cc1Cl
outcome [1]: inactive | outcome [2]: inactive | outcome [3]: inactive
